# Reference: PubChem BioAssay AID1745849 (National Center for Advancing Translational Sciences (NCATS), 2022)
# About 320 (15%) of roughly 2,100 compounds were called active. Roughly 52% stayed inconclusive and do not appear here. Calls come from the whole dose curve; as a rule, active = well fitted cell-killing curve with a large enough effect; inconclusive = small, poorly fitted or top-dose-only effect, or effect the other way; inactive = flat fitted curve, though single readings scatter. The list shows a part of the results. A call without a number means that no potency is given here.
# Assay: Viability Counterscreen for CMV-Luciferase Assay of Inhibitors of ATXN expression; note: nearly all actives have a fitted effect of over 55% in size
# Conditions: HEK-293 CMV-luciferase cells viability, protease fluorescence, 24 h
# In short: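 Cells: HEK-293/CMV-luc in phenol-red-free DMEM, 2 hr settle. Cpd dose, 24 hr, 37 °C, 5% CO2. Viability: Gly-Phe-AFC 25 uM final, 30 min, fluor. Then SteadyGlo, 5 min RT, lumin.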
# Potency is the fitted concentration of half-maximal effect.
row,SMILES,Potency
1,Cc1ccc2nc3cc([N+](=O)[O-])cc([N+](=O)[O-])c3cc2c1,11.2 µM (active)
2,CC(=O)C(=Cc1cccc(C#N)c1)C(=O)c1ccccc1,22.4 µM (active)
3,Cc1cccc(N2CCN(S(=O)(=O)c3ccc4c(c3)C(C)(C)C(=O)N4C)CC2)c1C,inactive
4,Cc1cc(C)n(CC(O)Cn2c3ccc(Cl)cc3c3cc(Cl)ccc32)c(=O)n1 (centres undefined),inactive
5,COc1cc(/C=C2\COC/C(=C\c3cc(OC)c(OC)c(OC)c3)C2=O)cc(OC)c1OC,1.58 µM (active)
6,CCC1=C(OC(=O)N(CC)CC)N2C(=O)OC(=NCCc3c[nH]c4ccccc34)[C@]2(Cc2ccccc2)[C@H]2C1=CC[C@H]1C(=O)N(c3ccccc3)C(=O)[C@H]12,inactive
7,CCCCn1c(SCC(=O)Nc2cc(C(F)(F)F)cc(C(F)(F)F)c2)nnc1C(CC)N(C)C (centres undefined),inactive
8,COc1cccc(CN(C)C(=O)c2ccc(OCC(=O)Nc3cccc(C(F)(F)F)c3)c(OC)c2)c1,17.8 µM (active)
9,COc1ccc(-c2c[n+]3c4n2CCCCC4=C(c2ccc(Br)cc2)C3)cc1,inactive
10,CC(O)CNCCNCc1c(OCc2ccccc2)ccc2ccccc12 (centres undefined),inactive
11,COc1cccc(/C=N/NC(=O)CC(C)O)c1OC/C=C/c1ccccc1 (centres undefined),inactive
12,O=C(CN1C(=O)c2ccccc2S1(=O)=O)c1ccc(Cl)cc1Cl,inactive
13,CC(=O)N1c2ccc(S(=O)(=O)N3CCC(C(=O)N4CCN(c5ccc(Cl)cc5)CC4)CC3)cc2CC1C (centres undefined),inactive
14,Cc1ccc(NC(=O)CN2C(=O)c3ccccc3S2(=O)=O)cc1C,inactive
15,CC[C@]12c3[nH]c4ccc(Cl)cc4c3CCN1C(=O)[C@@H](CC(=O)NCC13CC4CC(CC(C4)C1)C3)C[C@@H]2C(=O)N1CCN(C(=O)c2ccco2)CC1,3.16 µM (active)
16,NC(c1ccccc1)c1csc(NC(=O)Nc2ccccc2Oc2ccccc2)n1 (centres undefined),inactive
17,O=C(c1ccco1)N(CCCN1CCOCC1)c1nc(-c2ccc(Cl)cc2)cs1,inactive
18,O=C(N/N=C/c1ccc([N+](=O)[O-])s1)c1ccccc1Br,20 µM (active)
19,COc1ccc(C(=O)NC(=C(Cl)Cl)S(=O)(=O)c2ccc(C)cc2)cc1,inactive
20,S=C(Nc1cc(Cl)ccc1Oc1ccccc1)N1CCN(c2ccccn2)CC1,25.1 µM (active)
21,CCN(CC)CCNC(=O)c1ccc(NC(=O)c2ccccc2-c2ccc(C(F)(F)F)cc2)cc1,inactive
22,COc1ccccc1C(CCNCc1ccccc1)c1ccc(OC(C)C)cc1 (centres undefined),inactive
23,O=C(Nc1nonc1-c1ccc(Cl)cc1)c1ccccc1,inactive

row,SMILES,Potency
1,Cc1ccc(NC(=O)/C=C/c2ccc([N+](=O)[O-])s2)c(C)c1,inactive
2,Cc1ccc(/C=C2\SC(=S)N(CCCC(=O)NC3CCCC3)C2=O)cc1,inactive
3,C/C(=C\C(=O)c1ccc(Br)cc1)NNC(=O)c1ccc(O)cc1,12.6 µM (active)
4,O=C(Nc1nc(-c2ccc(S(=O)(=O)N3CCOCC3)cc2)cs1)c1ccccc1,inactive
5,O=C(Nc1cccc(Br)c1)c1ccc(Cl)c(S(=O)(=O)N2CCOCC2)c1,inactive
6,Cc1ccc(/C=C2\SC(=S)N(CCCC(=O)Nc3ccc(O)cc3)C2=O)cc1,inactive
7,N#C/C(=C\C=C\c1ccccc1[N+](=O)[O-])C(=O)NCc1ccccc1,3.16 µM (active)
8,O=c1c2c(-c3ccccc3)csc2nc2c3ccccc3c(NCCN3CCOCC3)nn12,inactive
9,[O-][n+]1onc2c1CCc1c-2nn(-c2ccccc2Cl)[n+]1[O-],25.1 µM (active)
10,Cc1csc2ncnc(NC3CCN(Cc4ccccc4)CC3)c12,inactive
11,COc1cccc(CC(=O)Nc2nc(-c3ccc(OC)c(OC)c3)cs2)c1,28.2 µM (active)
12,COc1ccc(N2CCN(c3cc(C)nc4ccc(OC)cc34)CC2)cc1,inactive
13,O=C(Nc1cccc(Br)c1)Oc1cccc2cccnc12,inactive
14,COc1ccccc1/C=C1\SC(=S)N(CCC(=O)NC2=NCCS2)C1=O,inactive
15,OCCNc1c2ccccc2nc2ccccc12,inactive
16,CCCCCn1c(=N)n(CC(O)COc2ccccc2OC)c2ccccc21 (centres undefined),3.16 µM (active)
17,Cc1ccc(-n2cccn2)c(CN2CCCC(C(=O)c3ccc4c(c3)OCO4)C2)c1 (centres undefined),inactive
18,CN(C)S(=O)(=O)c1cccc(N2C(=O)CC3(CCCCC3)CC2=O)c1,inactive
19,O=C1N/C(=N/N=C/c2ccccc2O)SC1Cc1ccc(F)cc1 (centres undefined),14.1 µM (active)
20,Cc1ccc(S(=O)(=O)N2CCc3ccccc3CC2)cc1,inactive
21,CCCCOc1ccc(NC2=NC3(CCCC3)N=C(N)N2)cc1,inactive
22,CC(C(=O)c1ccc(-c2ccccc2)cc1)[n+]1cccc(NC(=O)c2ccccc2)c1 (centres undefined),inactive
23,COc1ccc(C(=O)Nc2nc(-c3ccc(S(=O)(=O)N4CCOCC4)cc3)cs2)cc1,inactive

row,SMILES,Potency
1,NS(=O)(=O)c1ccc(CCNC(=O)COC(=O)/C=C/c2cc(Br)ccc2F)cc1,inactive
2,CCn1c(-c2ccc(C)cc2)nn(CC(=O)NCCc2ccccc2)c1=S,inactive
3,O=C(c1ccco1)N1CCN(c2ncnc3scc(-c4cccs4)c23)CC1,inactive
4,CCSc1nc2ccccc2n1C(=O)/C=C\c1ccc(OC)c(OC)c1,4.47 µM (active)
5,O=C(CSc1n[nH]c(-c2ccccn2)n1)Nc1ccc(F)cc1,17.8 µM (active)
6,CC(=O)NC(c1cccs1)c1cc([N+](=O)[O-])c2cccnc2c1O (centres undefined),11.2 µM (active)
7,COc1ccc(NC2=NCC(Cc3ccc(Br)cc3)S2)cc1 (centres undefined),inactive
8,O=C(NN=Cc1ccc(O)cc1O)c1ccccc1NS(=O)(=O)c1cccs1,inactive
9,Cn1cc(SCC(=O)Nc2nc3ccccc3s2)c2ccccc21,inactive
10,COc1cccc(CNCCc2c[nH]c3ccccc23)c1OCc1ccc(F)cc1,inactive
11,COc1c(C)cccc1C(=O)Nc1ccc(N2CCN(C(=O)c3ccccc3C)CC2)cc1,31.6 µM (active)
12,CC(C)C(=O)NC(c1ccccc1)c1cc([N+](=O)[O-])c2cccnc2c1O (centres undefined),20 µM (active)
13,CC(C)(C)c1ccc(NC(=O)N2CCCN(c3c(Cl)cncc3Cl)CC2)cc1,inactive
14,COc1ccc(/C=C/C(=O)Nc2cccc(F)c2)cc1S(=O)(=O)N1CCOCC1,inactive
15,COc1ccccc1C(=O)NNC(=O)c1nn(Cc2ccccc2)c(=O)c2ccccc12,22.4 µM (active)
16,CCc1ccc(/C=C/C(=O)c2cc(Br)ccc(=O)c2O)cc1,28.2 µM (active)
17,CCc1cc2c(N3CCN(c4nnc(CC)s4)CC3)ncnc2s1,inactive
18,CCCc1nc(NC2CCCCC2)c(C#N)c2c1COC(C)(C)C2,inactive
19,Cc1cc(N/N=C\c2ccc(Br)cc2)nc(-n2nc(C)cc2C)n1,inactive
20,O=C(N/N=C/c1cc(Cl)ccc1O)c1ccccc1Br,inactive
21,CCOc1ccc(NCc2cccn2-c2nnc(N3CCC(C(=O)NCCCN4CC(C)CC(C)C4)CC3)s2)cc1 (centres undefined),inactive
22,COc1cccc(/C=N/Nc2nc3ccccc3n3cnnc23)c1O,inactive
23,Cc1cc(C(=O)CN2C(=O)c3ccccc3S2(=O)=O)c(C)n1CC1CCCO1 (centres undefined),inactive
